In the library only some 1.4% were active in any assay of this set; here they are far more common.
CCHFV vOTU inh = CCHFV vOTU protease inhibition | Pep-AMC fluorescence | 0.55% of 370,000 active | inhibition, % at 11.5 µM | AID 651958; in the data active means inhibition above about 30%; further: 0% = vehicle wells with enzyme and 100% = no enzyme wells
3CLpro inhibitor = SARS-CoV 3CLpro protease inhibition. 0.14% of 290,000 active. P0C6X7. recombinant SARS-CoV 3CLpro, quenched FRET peptide cleavage. inhibition, % at 6 µM; in the data active means inhibition above about 12%
BJeLR viability = BJeLR cell viability loss | BJeLR (HRASV12) viability, CellTiter-Glo ATP luminescence, 48 h | inhibition, % (no concentration beside the values) | 0.17% of 300,000 active | AID 1554; in the data active means inhibition above about 50%
MazEF act = increases E. coli MazEF RNase cleavage of RNA. activation, % at 20 µM. 0.32% of 350,000 active. FAM/BHQ RNA-DNA oligo cleavage fluorescence, 5 h. AID 504720. P0AE70; in the data active means activation above about 50%
Target sequence (P0AE70 whole entry, looked up): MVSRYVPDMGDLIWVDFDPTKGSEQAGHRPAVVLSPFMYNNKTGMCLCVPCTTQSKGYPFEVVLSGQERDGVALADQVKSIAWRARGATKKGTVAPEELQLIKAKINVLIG
VHR inh abs = blocks human VHR1 dual specificity phosphatase; inhibition, % at 13.3 µM; recombinant VHR phosphatase, pNPP absorbance; P51452; AID 1654; 0.52% of 290,000 active; in the data active means inhibition above about 50%
Target sequence (P51452 whole entry, looked up): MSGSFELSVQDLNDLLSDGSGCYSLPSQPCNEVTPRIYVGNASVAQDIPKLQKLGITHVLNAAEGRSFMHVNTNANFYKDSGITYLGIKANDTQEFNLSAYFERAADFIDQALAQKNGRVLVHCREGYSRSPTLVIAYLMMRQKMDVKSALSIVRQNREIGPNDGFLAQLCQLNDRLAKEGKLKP
An asterisk follows results filed as active; x = no result shown; + = active, no number.

SMILES	CCHFV vOTU inh	3CLpro inhibitor	BJeLR viability	MazEF act	VHR inh abs
CC(C)C(=O)Nc1ccc(C(=O)Nc2ccc(S(=O)(=O)N3CCOCC3)cc2)cc1	x	-5	-1	6	26
C#CCOCCOCCOCCNc1nc(N2CCN(C(=O)CCCCCCCCCCNC(=O)Cn3cc(C[C@@H](C)O)nn3)CC2)nc(N2CCN(C(=O)CCCCCCCCCCNC(=O)[C@@H](CCC(=O)O)n3cc(CCCCCN)nn3)CC2)n1	16	x	x	63*	x
CC1(C)OC(c2ccccc2)=C/C(=C/C=C2C(=O)NC(=S)NC2=O)O1	24	1	-4	+	9
C#CCSc1nc2sc3c(c2c(=O)n1C)CCC3	12	-4	-7	-20	58*
Cc1ccc(-n2c(SCC(=O)c3ccc(-c4ccccc4)cc3)nnc2-c2ccc(C(C)(C)C)cc2)cc1	6	x	x	x	x
Cc1cc(OCC(=O)NCc2ccc(S(N)(=O)=O)cc2)c2c3c(c(=O)oc2c1)CCC3	0	-1	2	72*	-2
C1CCN(c2nc(N3CCCC3)nc(N3CCNCC3)n2)C1	x	2	2	x	8
CCCOc1ccc(NC(=O)CC2C(=O)N(C)C(=S)N2Cc2cccs2)cc1 (stereo not drawn)	6	0	7	97*	-8
CC(=O)Nc1ccc(C(=O)NC(C)c2ccc(-n3ccnc3)cc2)cc1 (stereo not drawn)	16	-2	-1	5	53*
COC(=O)C1CN(Cc2ccc(Cl)cc2)CCS(=O)(=O)N1Cc1cn(Cc2ccc(C)cc2)nn1 (stereo not drawn)	12	x	x	x	x
Cc1c(/C=N/NC(=O)c2cccnc2)c2ccccn2c1C(=O)c1ccc(F)cc1	x	1	0	x	9
CN1[C@@H](Cc2ccccc2)COc2cc(F)ccc2S1(=O)=O	11	x	x	x	x
O=C(NC1=C(Nc2ccc(Cl)cc2)C(=O)c2ccccc2C1=O)c1ccccc1	18	1	-5	1	11
N#Cc1cc2ccccc2nc1SCC(=O)Nc1ccccc1N1CCOCC1	-12	5	-24	51*	4
CC(=O)N1CCN=C1SCc1ccc(Br)cc1	10	2	8	9	53*
NS(=O)(=O)c1ccc(CCNc2nc3c(-c4cccc(F)c4)nnn3c3ccccc23)cc1	3	2	-3	109*	9
CCN(CC)CCCNC(=O)c1oc(=O)c2ccccc2c1-c1ccc(C)cc1	-2	x	x	x	x
Nc1ccc2cc3ccccc3cc2c1	13	x	x	14	x
Cc1nc2cc(OCc3cc(C(=O)NC(C)c4cnn(C)c4)no3)ccc2s1 (stereo not drawn)	28	1	-4	3	51*
O=C(N/N=C\c1cccc(Cl)c1)c1n[nH]c2c1CCCC2	12	2	16	1	-20
C=CC[C@@H](CC(=O)N[C@H](CO)Cc1ccccc1)C(=O)N[C@H](COC(=O)[C@H](CC=C)CC(=O)OC(C)(C)C)Cc1c[nH]c2ccccc12	37*	x	x	4	x
COC(=O)[C@H](CC(C)C)N(CCCc1cn(CC2CCCCC2)nn1)S(=O)(=O)c1ccccc1Br	12	x	x	x	x
Cc1cc(-c2n[nH]c(=S)n2N=Cc2cc(Br)ccc2F)n[nH]1	8	x	x	x	x
COc1ccc(C(=O)C=CNNC(=O)c2ccc(Cl)cc2)cc1	14	-3	3	1	58*
CC(=O)c1c[nH]c(C(=O)NCc2cccc(C(F)(F)F)c2)c1	-5	-9	-4	-2	53*
SMILES	CCHFV vOTU inh	3CLpro inhibitor	BJeLR viability	MazEF act	VHR inh abs
CC(=O)N/C(=C\c1ccccc1)C(=O)OCC(=O)NC1CCCC1	-4	3	-6	-4	58*
Cc1ccc(C#N)c(SCc2cc3c(cc2Cl)OCO3)n1	-13	0	-4	59*	-1
C[C@@H]1CCCN1c1ccc2c(c1)OCCCN(C1CC1)S2(=O)=O	4	x	x	x	x
CCOC(=O)N1CCN(C(=O)C[C@H]2C[C@@]3(C(=O)OCC)CCCC4=C3N(CCC4)C2=O)CC1	-8	x	x	x	x
CCC1=NNc2cccc3c(OC)ccc1c23	x	-2	3	x	54*
Cc1ccc(C(=O)Nc2nnc(CC(=O)N/N=C/c3ccc(O)c(O)c3)s2)cc1	-9	4	-6	-6	54*
CCc1ccc(-c2cc(C)no2)cc1S(=O)(=O)N1CCOc2ccccc21	16	2	4	4	10
Nc1cc2[nH]c(=O)c3ccccc3c2cc1Br	-7	x	x	2	x
O=C(C1CCN(c2ncnc3c2nc2n3CCCCC2)CC1)N1CCCCC1	3	-4	-1	-38	52*
CCOc1ccc(CC(=O)Nc2ccc(NC(=O)c3ccco3)cc2)cc1OCC	-9	3	82*	1	33
COc1cc2c3nnc(-c4ccc(F)cc4)c-3cn(Cc3cccc(C)c3)c2cc1OC	-45	-4	12	250*	15
O[C@@H]1[C@@H](O)[C@H](n2c3ccc(Cl)cc3c3ccc4c5cc(Cl)ccc5[nH]c4c32)OC[C@H]1O	12	x	x	x	x
O=C(NCCN1C(=O)C2C3C=CC(C3)C2C1=O)c1cc(F)cc(F)c1 (stereo not drawn)	-4	x	x	x	x
CC(=O)Nc1ccc(/C=N\NC(=O)c2cccc(S(=O)(=O)N(C)C)c2)cc1	7	x	x	x	x
O=[N+]([O-])c1ccc(NC(=S)N2CCCC2)cc1	-5	-8	0	7	51*
NC(=O)c1cc(S(=O)(=O)NCc2ccccc2)cs1	13	-6	25	12	-20
COc1cccc(C(=O)N2CCC(Oc3cccnc3)CC2)c1	4	x	x	x	x
CCCNC(=O)CCc1nnc2ccc(N3CCC(C)CC3)nn12	2	3	1	6	1
COc1cc(NS(=O)(=O)c2ccc(NC(=O)/C(=C/c3ccccc3Cl)NC(=O)c3ccccc3)cc2)nc(OC)n1	13	5	1	3	8
CCN1CCN(c2nc3c(c(=O)[nH]c(=O)n3C)n2CCCSc2ncccn2)CC1	14	1	18	54*	10
CC(COc1cccc(F)c1)CN1CCC(C(O)(c2ccccc2)c2ccccc2)CC1 (stereo not drawn)	12	x	x	x	x
CCCCOc1ccc(Br)cc1/C(C)=N/NC1=NCCN1	-4	-5	52*	14	18
CCCCNC(=O)CCCCCn1c(=O)[nH]c2cc(OC)c(OC)cc2c1=O	-7	3	-2	1	22
COc1ccc(NC(=O)C2CC(=O)N(c3ccccc3C)C2)c(OC)c1 (stereo not drawn)	5	-2	9	10	58*
S=C(NCCCN1CCOCC1)Nc1ccc(Cl)cc1Cl	-13	3	5	8	55*
CCCCNC(=O)C[C@H]1C[C@@]2(C(=O)OC)C(=C[C@H](C3CCCC3)O[C@@H]2C)N(Cc2ccco2)C1=O	7	x	x	x	x
CCOC(=O)/C=c1\s/c(=C\c2c(OCC)ccc3ccccc23)c(=O)n1CC(=O)NCC1CCCO1 (stereo not drawn)	9	-2	0	-17	9
COC(=O)c1sccc1NC(=O)Nc1cccc(C)c1	-2	3	-4	8	50*
FC(F)(F)Oc1cccc(Cn2ccc3ccc(-c4ccc5ccn(Cc6cccc(OC(F)(F)F)c6)c5c4)cc32)c1	19	x	x	x	x
CN1C(=O)CC(Nc2cccc3cccc(N)c23)C1=O (stereo not drawn)	x	-3	-6	21	58*
